Compounds with a hit are over-represented: about 21% of the library has one in this group of screens.
Pf growth 48h: inhibits P. falciparum growth in the first generation, 48 h; 5.9% of 310,000 active; P. falciparum luciferase growth in erythrocytes, 48 h; Potency, µM (series often up to 28.7 µM), for inactives: at the highest dose activity change, negative = inhibition, hits mostly inhibitors; note: potency is the fitted concentration of half-maximal effect; % is set by controls: 0 for no effect and ±100 for the full control effect
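Parasite viability was followed by luminescence of a genomically integrated firefly luciferase. Cultures held 0.1% parasitemia at 2% hematocrit (final), incubated under 5% CO2 at 37 C.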
FBPA Giardia inh: Giardia lamblia aldolase inhibition; purified Giardia FBPA; A8B2U2; Potency, µM (series often up to 59.6 µM), for inactives: top-dose activity, negative = inhibition, usual class: inhibitors; 0.71% of 290,000 active; AID 2451; note: potency is the fitted concentration of half-maximal effect; % is set by controls: 0 for no effect and ±100 for the full control effect; nearly all actives have a fitted effect of over 55% in size
Target sequence (A8B2U2 whole entry, looked up): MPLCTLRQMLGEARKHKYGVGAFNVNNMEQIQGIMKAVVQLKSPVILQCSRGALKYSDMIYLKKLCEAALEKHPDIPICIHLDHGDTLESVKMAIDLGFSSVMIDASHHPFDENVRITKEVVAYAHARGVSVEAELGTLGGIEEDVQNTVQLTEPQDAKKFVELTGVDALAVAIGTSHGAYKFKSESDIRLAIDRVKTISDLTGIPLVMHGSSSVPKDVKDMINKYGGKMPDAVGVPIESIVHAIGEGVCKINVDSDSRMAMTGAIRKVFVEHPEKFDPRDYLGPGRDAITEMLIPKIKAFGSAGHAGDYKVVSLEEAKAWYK
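40 nM FBPA preincubated 10 min at RT with compound (up to 57.5 uM final), then substrate plus GAPDH/TPI/NAD/arsenate coupling and diaphorase/resazurin added. Fluorescence read after 20 min at RT, 525/598 nm.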
Shiga toxin inh: Shiga toxin inhibition | Vero cells, Shiga toxin protein synthesis inhibition reporter | inhibition, % at 38.7 µM | 9.2% of 290,000 active | AID 2315; in the data active = inhibition mostly above about 28%, no sharp cut-off; inactive = mostly below about 43%; note: 0% is about no effect
Pf growth 96h: P. falciparum growth inhibition at 96 hours; P. falciparum luciferase reporter growth, 96 h; Potency, µM (highest dose often 28.7 µM), inactives show top-dose activity change, negative = inhibition, most hits filed as inhibitors; 6.9% of 320,000 active; AID 504834; note: potency is the fitted concentration of half-maximal effect; % is set by controls: 0 for no effect and ±100 for the full control effect
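Erythrocytes infected with luciferase-expressing P. falciparum were dispensed at 2% hematocrit and 0.05% parasitemia (final), then incubated with compounds 96 hours at 37 C in 5% CO2. Luminescence after detection reagent addition reported growth.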
Cycloheximide cs: counter-screen for Shiga toxin inhibitors: cycloheximide protein synthesis inhibition. cell reporter, cycloheximide protein synthesis inhibition counterscreen. max response, %. 12% of 300,000 active; in the data active = max response mostly above about 13%, no sharp cut-off; inactive = mostly below about 14%; note: read at 38.3 µM for the half of the compounds with a filed dose; 0% is about no effect
NS1 inh: blocks influenza NS1 protein function | Potency, µM (highest dose often 46.1 µM), for the others: top-dose activity, positive = more growth | 0.4% of 270,000 active | AID 2326; calls by dose curve; note: potency is the fitted concentration of half-maximal effect; actives are rising curves; nearly all actives have a fitted effect of over 50% in size
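In this qHTS, NS1 from influenza A is expressed in budding yeast, where it slows growth. Cells are switched from glucose to 2% galactose medium (pH 6.0, -URA), treated with compound, and growth recovery is read at OD600.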
* hit, by the source's call; ? = inconclusive; nt = not tested or not shown; [ ] = another dose, or the depositor's remark. Unless noted, calls come from the whole dose curve; as a rule, active = well fitted curve in the direction sought with a large enough effect; inconclusive = small, poorly fitted or top-dose-only effect, or another doubt; inactive = no such curve, though single readings can be large; an effect the other way counts as inactive or inconclusive.

SMILES	Pf growth 48h	FBPA Giardia inh	Shiga toxin inh	Pf growth 96h	Cycloheximide cs	NS1 inh
CCn1c(SCC(=O)c2ccccc2)nnc1-c1cccs1	116%	-13%	77*	63%	66*	-19%
COc1cc(CCCN2C(=S)NC[C@H]2Cc2ccc(O)cc2)cc(OC)c1OC	10%	1%	-8	-1%	1	1%
O=C(COc1cc(O)c2c(=O)cc(-c3ccccc3)oc2c1)c1cccc([N+](=O)[O-])c1	4.1µM*	6%	nt	0%	0	7%
O=c1[nH]cc(CS(=O)(=O)Cc2c[nH]c(=O)[nH]c2=O)c(=O)[nH]1	nt	nt	nt	nt	nt	1%
COc1cc(OC)cc(C(=O)NCC2CCCN(Cc3cccc(C(C)=O)c3)C2)c1 (stereo unspecified)	?	6%	-4	8.3µM*	1	-5%
CN(C)S(=O)(=O)c1ccc(N2CCCC2)c(C(=O)Nc2nc3ccccc3s2)c1	18%	-1%	47*	-12%	14	?
COc1ccc(OC)c(C2CC(=O)NC(SC)=C2C#N)c1 (stereo unspecified)	nt	-1%	-6	25%	-2	5%
O=C(NCCc1ccccc1)c1oc2ccccc2c1COc1ccccc1	?	-8%	39*	13µM*	26*	-16%
CCCCCCCCC(=O)Nc1cc(C)ccc1OC	10µM*	-3%	4	?	-2	-5%
CCOc1ccccc1NC(=O)COc1cccc(-n2cnnn2)c1	-7%	8%	-7	?	-4	-8%
Cc1ccc(C2=NN(C(=O)c3cccs3)C(c3ccccc3O)C2)cc1 (stereo unspecified)	?	6%	22	24%	22*	4%
COc1ccc(N(CC(=O)NC(C)(C)C)C(=O)CCC(=O)Nc2nccs2)c(OC)c1	-8%	21%	-5	-17%	-2	26%
NC(=O)c1ccccc1NCC(=O)c1ccc(F)cc1	34%	-3%	48*	38%	29*	-6%
Cc1cc(C)nc(N2CCCC(C(=O)Nc3nnc(C)s3)C2)n1 (stereo unspecified)	26%	2%	-25	nt	-4	-4%
Cc1ccc(C)c(NC(=O)CSc2nnc(-c3ccccc3C)o2)c1	70%	8%	8	-26%	-5	-9%
COCCNC(=O)[C@@]1(C)C=C[C@@H](Cc2ccccc2)N1C(=O)c1ccccc1	?	4%	28*	-15%	21*	-11%
Cc1cccc(NC(=O)COc2ccccc2C(=O)NC(C)c2ccccc2)c1 (stereo unspecified)	10%	nt	-20	9.3µM*	6	9%
COc1ccc(/C=N/Nc2nonc2N)cc1	35%	1%	67	64%	23*	-100%
O=C(COC(=O)C1=COCCO1)Nc1ccccc1	196%	5%	64*	132%	52*	nt
CN(c1ccccc1)c1nc(N)c([N+](=O)[O-])c(N2CCCCCC2)n1	?	0%	56*	-19%	21*	-5%
CN(C)CCCN(C(=O)COc1ccccc1)c1nc2cc3c(cc2s1)OCO3	?	-29%	20	?	11	2%
CC(C)NC(=O)N1CCCC2(CCN(C(=O)c3cccc(F)c3)CC2)C1	nt	-1%	nt	nt	nt	nt
COc1ccc(CCNC(=O)CCSc2nc(-c3ccco3)cc(C(F)(F)F)n2)cc1OC	9.3µM*	-4%	18	?	6	-9%
Cc1cc(C(=O)CSc2ccc(F)cc2)cc(C)c1OC(=S)N(C)C	nt	0%	146*	-83%	58*	9%
CCN(CC)c1ccc(/C=C(\C#N)c2ccccn2)cc1	-63%	1%	26	-92%	35*	-16%
SMILES	Pf growth 48h	FBPA Giardia inh	Shiga toxin inh	Pf growth 96h	Cycloheximide cs	NS1 inh
CCCCOc1ccc(N(CC(=O)NCc2ccccc2)C(=O)c2csnn2)cc1	-9%	6%	30*	-25%	27	-6%
CCOC(=O)c1cc(C)n(Cc2ccccc2)c1C	3.3µM*	0%	37	6.6µM*	25	-46%
CC(C)N(c1ccccc1)c1ccc(NC(=O)CCl)cc1	10µM*	0%	-7	10µM*	0	nt
C/C(=N\NC(=O)c1ccc(O)cc1)c1ccc(N2CCOCC2)cc1	48%	1%	30	51%	2	2%
O=C(CSc1ncn[nH]1)CSc1ncn[nH]1	?	?	-18	6%	-5	nt
CCOC(=O)c1nnn(-c2nonc2-n2cccc2)c1C	?	2%	-13	?	9	-2%
COc1ccccc1C(=O)Nc1ccc(C(=O)c2ccccc2)cc1	-28%	-25%	62*	-2%	27*	-2%
